Reference: PubChem BioAssay AID1159580 (chemical genetic matrix, 2015)
The whole screen tested about 5,500 compounds, of which about 2,000 (36%) were called active. About 18% were inconclusive and are not listed. Rule as the data show it: active = normalized growth mostly below about 0.91 (no sharp cut-off); inconclusive = no clear call, values can overlap the other calls; inactive = mostly above about 0.92. Some of the results follow.

Experiment: chemical genetic growth profiling, strain panel (AID 1159580);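 also: tested at 20 µM; growth read once vehicle control cultures reached saturation at 30 °C; 1 = growth at the plate median or of vehicle wells; lower values mean less growth of the strain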
Conditions: S. cerevisiae deletion strains, growth OD

Measured: normalized growth

Cc1ccc(N=CN(C)C=Nc2ccc(C)cc2C)c(C)c1
inactive: locus YAL021C, strain ccr4, stronger effect = lower value 0.944 | locus YAL026C, strain drs2, stronger effect = lower value 0.962 | locus YAL030W, strain snc1, stronger effect = lower value 0.984 | locus YBL061C, strain skt5, stronger effect = lower value 0.986 | locus YBR009C, strain hhf1, stronger effect = lower value 0.926 | locus YBR023C, strain chs3, stronger effect = lower value 1 | locus YBR171W, strain sec66, stronger effect = lower value 0.971 | locus YBR231C, strain swc5, stronger effect = lower value 1 | locus YBR279W, strain paf1, stronger effect = lower value 0.983 | locus YCL011C, strain gbp2, stronger effect = lower value 0.965 | locus YCL016C, strain dcc1, stronger effect = lower value 0.971 | locus YCL061C, strain MRC1, stronger effect = lower value 0.952 | locus YCL069W, strain vba3, stronger effect = lower value 0.979 | locus YCR088W, strain abp1, stronger effect = lower value 0.99 | locus YDL005C, strain med2, stronger effect = lower value 0.987 | locus YDL040C, strain nat1, stronger effect = lower value 0.987 | locus YDR001C, strain nth1, stronger effect = lower value 0.979 | locus YDR069C, strain doa4, stronger effect = lower value 0.969 | locus YDR137W, strain rgp1, stronger effect = lower value 0.981 | locus YDR159W, strain sac3, stronger effect = lower value 0.974 | locus YDR195W, strain ref2 1.03 | locus YDR297W, strain sur2, stronger effect = lower value 0.977 | locus YDR334W, strain swr1, stronger effect = lower value 0.987 | locus YDR335W, strain msn5, stronger effect = lower value 0.966 | locus YDR392W, strain spt3, stronger effect = lower value 0.925 | locus YEL003W, strain gim4, stronger effect = lower value 0.957 | locus YEL037C, strain rad23, stronger effect = lower value 0.98 | locus YEL061C, strain CIN8 (second series), stronger effect = lower value 0.986 | locus YER015W, strain faa2, stronger effect = lower value 0.972 | locus YER016W, strain bim1, stronger effect = lower value 0.975 | locus YER111C, strain swi4, stronger effect = lower value 0.955 | locus YER155C, strain BEM2 (second series), stronger effect = lower value 1.01 | locus YFR010W, strain ubp6, stronger effect = lower value 0.987 | locus YGL167C, strain pmr1, stronger effect = lower value 0.98 | locus YGL173C, strain kem1, stronger effect = lower value 0.962 | locus YGL227W, strain vid30, stronger effect = lower value 0.988 | locus YGL240W, strain doc1, stronger effect = lower value 0.969 | locus YGL253W, strain hxk2, stronger effect = lower value 0.979 | locus YHR013C, strain ard1, stronger effect = lower value 0.943 | locus YHR027C, strain rpn1, stronger effect = lower value 0.975 | locus YHR030C, strain SLT2, stronger effect = lower value 0.999 | locus YHR079C, strain IRE1, stronger effect = lower value 1.01 | locus YHR142W, strain chs7, stronger effect = lower value 0.957 | locus YJL092W, strain hpr5, stronger effect = lower value 0.978 | locus YJL095W, strain BCK1 (second series), stronger effect = lower value 0.978 | locus YJL095W, strain BCK1, stronger effect = lower value 0.962 | locus YJL115W, strain asf1, stronger effect = lower value 0.966 | locus YJL129C, strain trk1, stronger effect = lower value 0.976 | locus YJL154C, strain vps35, stronger effect = lower value 0.987 | locus YJL164C, strain tpk1, stronger effect = lower value 0.97 | locus YJL166W, strain qcr8, stronger effect = lower value 0.974 | locus YJR066W, strain TOR1, stronger effect = lower value 0.962 | locus YKL160W, strain elf1, stronger effect = lower value 0.989 | locus YKR026C, strain gcn3, stronger effect = lower value 0.989 | locus YKR091W, strain srl3, stronger effect = lower value 0.983 | locus YLL001W, strain dnm1, stronger effect = lower value 0.998 | locus YLL026W, stronger effect = lower value 0.996 | locus YLL041C, strain sdh2, stronger effect = lower value 0.98 | locus YLR027C, strain aat2, stronger effect = lower value 0.98 | locus YLR113W, strain HOG1, stronger effect = lower value 0.988 | locus YLR221C, strain rsa3, stronger effect = lower value 0.941 | locus YLR258W, strain gsy2, stronger effect = lower value 0.98 | locus YLR262C, strain YPT6 (second series), stronger effect = lower value 0.962 | locus YLR320W, strain mms22, stronger effect = lower value 0.969 | locus YLR342W, strain FKS1, stronger effect = lower value 0.985 | locus YLR357W, strain rsc2, stronger effect = lower value 0.898 | locus YLR370C, strain arc18, stronger effect = lower value 0.985 | locus YLR384C, strain iki3, stronger effect = lower value 0.993 | locus YML120C, strain ndi1, stronger effect = lower value 0.975 | locus YMR058W, strain fet3, stronger effect = lower value 0.972 | locus YMR125W, strain sto1, stronger effect = lower value 1 | locus YMR129W, stronger effect = lower value 0.97 | locus YMR205C, strain PFK2, stronger effect = lower value 0.998 | locus YMR231W, strain pep5, stronger effect = lower value 0.995 | locus YNL071W, strain lat1, stronger effect = lower value 0.978 | locus YNL183C, strain NPR1, stronger effect = lower value 0.976 | locus YNL209W, strain ssb2, stronger effect = lower value 0.978 | locus YNL248C, strain rpa49, stronger effect = lower value 0.905 | locus YNL322C, strain KRE1 (second series), stronger effect = lower value 0.967 | locus YNR049C, strain mso1, stronger effect = lower value 0.948 | locus YOR001W, strain rrp6, stronger effect = lower value 0.984 | locus YOR070C, strain gyp1, stronger effect = lower value 0.975 | locus YOR080W, strain dia2, stronger effect = lower value 0.973 | locus YOR083W, strain WHI5, stronger effect = lower value 0.983 | locus YOR106W, strain vam3, stronger effect = lower value 0.95 | locus YOR231W, strain MKK1, stronger effect = lower value 0.994 | locus YOR265W, strain rbl2, stronger effect = lower value 0.991 | locus YOR270C, strain vph1, stronger effect = lower value 0.837 | locus YOR290C, strain snf2, stronger effect = lower value 0.949 | locus YPL051W, strain arl3, stronger effect = lower value 0.965 | locus YPL078C, strain atp4, stronger effect = lower value 0.97 | locus YPL106C, strain sse1, stronger effect = lower value 0.948 | locus YPL240C, strain hsp82, stronger effect = lower value 0.994 | locus YPL256C, strain CLN2, stronger effect = lower value 1.01
